From PubChem BioAssay (NCI)
About 83,000 compounds went through this panel and 20% of them were active in at least one assay; those are over-represented in the sample as a whole.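 A percent growth of 40 corresponds to 60% growth inhibition; 0 means no net growth; -100 means all cells died. Active threshold: below 10.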 Unmarked numbers belong to inactive results. Active and inactive are the calls of the source.

Assays:
Assay in all cases: NCI-60 one-dose screen, 48 h (100 = growth as untreated, 0 = no growth, -100 = all killed)
Settings in all cases: 10 µM unless noted
[1] = system: T-47D breast
[2] = system: MDA-MB-435 melanoma
[3] = system: SW-620 colon
[4] = system: MCF7 breast
[5] = system: HCT-116 colon
[6] = system: HCC-2998 colon
[7] = system: KM12 colon
[8] = system: BT-549 breast

CC(=O)Nc1nc(C)c(C(=O)N/N=C/N2CCCCC2)s1
growth [1]: 98.4%
growth [2]: 125%
growth [3]: 106%
growth [4]: 94.8%
growth [5]: 55.8%
growth [6]: 20.3%
growth [7]: 128%

CCC(C)(C)c1ccc(OCCCCCCN2CCN(c3ccc(C)c(Cl)c3)CC2)cc1
growth [1]: 66.1%
growth [8]: 79.5%
growth [2]: 97.3%
growth [4]: 88.4%
growth [5]: 62.3%
growth [6]: 83.5%
growth [7]: 79.3%

CC1(C)Oc2cc3oc(=O)ccc3cc2C[C@@H]1OCCOS(=O)(=O)c1ccc(C#N)cc1
growth [8]: 90.3%
growth [2]: 94.9%
growth [3]: 89.3%
growth [4]: 82.3%
growth [5]: 110%
growth [6]: 103%
growth [7]: 103%

O=C(NCCCl)Nc1nccnc1OCc1ccc(F)cc1
growth [8]: 88.8%
growth [2]: 107%
growth [3]: 103%
growth [4]: 85.1%
growth [5]: 104%
growth [6]: 113%
growth [7]: 107%

CC/C(=N\Nc1nc2ccccc2n1C)c1ccccn1
growth [8]: 21%
growth [2]: 18.9%
growth [3]: 30%
growth [4]: 8.78% (active)
growth [5]: 11.7%
growth [6]: 32.3%
growth [7]: 18.5%

Cc1ccc(C(=O)Nc2ccc(CN3CCN(C)CC3)c(C(F)(F)F)c2)cc1C#Cc1cnc(N)c2ccc(F)cc12
growth [8]: -95.9% (active)
growth [2]: -93.2% (active)
growth [3]: -83.6% (active)
growth [4]: -79.7% (active)
growth [5]: -96.5% (active)
growth [6]: -78.5% (active)
growth [7]: -76.9% (active)

COc1cc(-c2nc3c(c(C)nc4c3nnn4-c3ccccc3)c(=O)o2)cc(OC)c1OC
growth [8]: 105%
growth [2]: 106%
growth [3]: 107%
growth [4]: 97.5%
growth [5]: 99.3%
growth [6]: 130%
growth [7]: 110%

O=C1/C(=N\c2cc(=O)[nH]n2S(=O)(=O)c2ccccc2)Nc2ccccc21
growth [8]: 106%
growth [2]: 108%
growth [3]: 99.3%
growth [4]: 96.5%
growth [5]: 99.3%
growth [6]: 104%
growth [7]: 99.4%

COc1ccc(-n2nnnc2-c2cn[nH]c2C(F)(F)F)cc1
growth [8]: 85.5%
growth [2]: 98.1%
growth [3]: 94.6%
growth [4]: 111%
growth [5]: 97%
growth [6]: 78.9%
growth [7]: 101%

Cc1ccc(C(=O)Nc2ccc(CN3CCN(C)CC3)c(C(F)(F)F)c2)cc1C#Cc1cnc(N)c2ccc(C#N)cc12
growth [8]: 53.1%
growth [2]: 10.8%
growth [3]: 46.2%
growth [4]: 74.2%
growth [5]: 13.9%
growth [6]: 93%
growth [7]: 18.4%

CC(=O)c1ccc2c(c1)c1ccccc1n2C
growth [8]: 96.1%
growth [2]: 99.3%
growth [3]: 113%
growth [4]: 86.4%
growth [5]: 96.7%
growth [6]: 100%
growth [7]: 97.9%

CCC(C)C1NC(=O)C(CCCCN)NC(=O)C(CCCCN)NC(=O)C(CC(C)C)NC(=O)C(CCCCN)NC(=O)C(C(C)CC)NC(=O)C(C(C)C)NC(=O)C(C(C)CC)NC(=O)C(CCCCN)NC(=O)C(CCCCN)NC(=O)C(C)NC(=O)C(CCCCN)NC(=O)C(CC(C)C)NC1=O (stereo not drawn)
growth [8]: 35.5%
growth [2]: 26.5%
growth [3]: 39.1%
growth [4]: 22.5%
growth [5]: 10.7%
growth [6]: 23.2%
growth [7]: 6.18% (active)

Cc1ccc(C(C)C)c(OCc2ccc(C(=O)N/N=C/c3cccc(O)c3O)cc2)c1
growth [8]: 36.2%
growth [2]: 55.9%
growth [3]: 47.8%
growth [4]: 15.1%
growth [5]: 20.4%
growth [6]: 45.7%
growth [7]: 36.1%

c1ccc(Nc2ncc3c(n2)-c2cccn2CC3)cc1
growth [8]: 102%
growth [2]: 105%
growth [3]: 102%
growth [4]: 13.4%
growth [5]: 92%
growth [6]: 47.5%
growth [7]: 27.9%

C=CCNC(=S)NNc1ccc([N+](=O)[O-])cn1
growth [8]: 100%
growth [2]: 95.7%
growth [3]: 92%
growth [4]: 88.4%
growth [5]: 97.6%
growth [6]: 96.3%
growth [7]: 99.4%

Clc1ccc(N/N=C/c2ccccn2)nc1
growth [8]: 23.4%
growth [2]: 24.4%
growth [3]: 36.7%
growth [4]: 0.994% (active)
growth [5]: 11.1%
growth [6]: 24.5%
growth [7]: 24.9%

CN1CCN(Cc2ccc(NC(=O)c3ccc(C#Cc4c(N)ncc5ccc(F)cc45)cc3)cc2C(F)(F)F)CC1
growth [8]: 27.7%
growth [2]: -92% (active)
growth [3]: -52.5% (active)
growth [4]: -77.3% (active)
growth [5]: -95.4% (active)
growth [6]: -82.9% (active)
growth [7]: -75.5% (active)

C#CCCCCCCC[C@@H]1OC(=O)[C@H]([C@@H](C)CC)NC(=O)[C@H]([C@@H](C)CC)NC(=O)CC(=O)[C@@H]1C
growth [8]: 108%
growth [2]: 105%
growth [3]: 98.2%
growth [4]: 95.4%
growth [5]: 93.4%
growth [6]: 106%
growth [7]: 100%

COC(=O)c1ccc2[nH]c(O)c(C(=Nc3ccc(N(C)C(=O)CN4CCN(C)CC4)cc3)c3cccc(OC)c3)c2c1
growth [8]: 11.2%
growth [2]: 31.8%
growth [3]: 2.03% (active)
growth [4]: 6.86% (active)
growth [5]: -5.68% (active)
growth [6]: 20.3%
growth [7]: 4.88% (active)

CC(=O)OCC1O[C@@H](OC(C)=O)[C@@H](NC(=O)NS(=O)(=O)c2ccccc2)C(OC(C)=O)[C@@H]1OC(C)=O (stereo partly drawn)
growth [8]: 102%
growth [2]: 105%
growth [3]: 111%
growth [4]: 92.6%
growth [5]: 108%
growth [6]: 113%
growth [7]: 105%

CCOC(=O)CSSCC(=O)OCC
growth [8]: 110%
growth [2]: 99.4%
growth [3]: 111%
growth [4]: 95.2%
growth [5]: 108%
growth [6]: 108%
growth [7]: 105%

Oc1ccccc1/C=N/N=C/c1c(O)ccc2ccccc12
growth [8]: 77.8%
growth [2]: 108%
growth [3]: 95%
growth [4]: 52.7%
growth [5]: 83%
growth [6]: 91.2%
growth [7]: 76.4%

Cc1ncc(C(=O)Nc2ccc(CN3CCN(C)CC3)c(C(F)(F)F)c2)cc1C#Cc1c(N)ncc2ccc(F)cc12
growth [8]: 23.6%
growth [2]: -66.5% (active)
growth [3]: -72.1% (active)
growth [4]: -72.6% (active)
growth [5]: -72% (active)
growth [6]: 39.1%
growth [7]: -80.7% (active)

C/C=C(/C)C(=O)OC1C=C(CO)C(=O)C(OC(=O)C(C)(O)C(C)Cl)C1C(C)C (stereo not drawn)
growth [8]: -9.98% (active)
growth [2]: -23.2% (active)
growth [3]: -45.7% (active)
growth [4]: 8.43% (active)
growth [5]: -56.5% (active)
growth [6]: -76.3% (active)
growth [7]: -45.1% (active)

Nc1ncn([C@@H]2O[C@H](CO)[C@@H](O)C2(F)F)c(=O)n1
growth [8]: 53.6%
growth [2]: 53%
growth [3]: 51.2%
growth [4]: 20.7%
growth [5]: 29.8%
growth [6]: 60.4%
growth [7]: 61.2%

O=C1C(=O)c2ccccc2C(O)=C1CCCc1ccc(Oc2ccccc2)cc1
growth [8]: 60.9%
growth [2]: 45.4%
growth [3]: 39.9%
growth [4]: 83.3%
growth [5]: 22.1%
growth [6]: 103%
growth [7]: 67.3%

COC(=O)c1ccc2[nH]c(O)c(C(=Nc3ccc(N(C)C(=O)CN4CCN(C)CC4)cc3)c3ccc(C)cc3)c2c1
growth [8]: -39.5% (active)
growth [2]: 10.3%
growth [3]: -26.5% (active)
growth [4]: -67.8% (active)
growth [5]: -66.1% (active)
growth [6]: 9.34% (active)
growth [7]: -17.3% (active)

COC(=O)c1ccc2[nH]c(O)c(C(=Nc3ccc(N(C)C(=O)CN4CCN(C)CC4)cc3)c3ccc(CCO)cc3)c2c1
growth [8]: 20.6%
growth [2]: 60.8%
growth [3]: 27.9%
growth [4]: 26.3%
growth [5]: 9.37% (active)
growth [6]: 53.2%
growth [7]: 18.5%

O=C(Nc1cccc(Cn2c(=O)[nH]c3ccc(Oc4ncccn4)cc3c2=O)c1)c1cc(Cl)cc(Cl)c1
growth [8]: -3.71% (active)
growth [2]: 67.3%
growth [3]: 89.5%
growth [4]: 64%
growth [5]: 59.9%
growth [6]: 85.6%
growth [7]: 40.6%

Cc1c(Cc2ccccc2)c(=O)oc2c(C)c(OCc3n[nH]c(=S)o3)ccc12
growth [8]: 96.9%
growth [2]: 61.5%
growth [3]: -7.67% (active)
growth [4]: 14.5%
growth [5]: 6.37% (active)
growth [6]: 94.9%
growth [7]: 43.1%

Cc1ncc(C(=O)Nc2ccc(CN3CCN(C)CC3)c(C(F)(F)F)c2)cc1C#Cc1cnc(NC2CC2)c2ncccc12
growth [8]: -91.7% (active)
growth [2]: -86.4% (active)
growth [3]: -74.3% (active)
growth [4]: -76.8% (active)
growth [5]: -90% (active)
growth [6]: -54.4% (active)
growth [7]: -82.6% (active)

COc1cc(Cn2ccc3c2-c2oncc2CC3)cc(OC)c1
growth [8]: 32.9%
growth [2]: -37% (active)
growth [3]: 18%
growth [4]: 6.18% (active)
growth [5]: 14.7%
growth [6]: 61.6%
growth [7]: 24.5%

O=C1c2ccccc2CCc2ccccc21
growth [8]: 99%
growth [2]: 100%
growth [3]: 99.3%
growth [4]: 94.9%
growth [5]: 98.2%
growth [6]: 97.5%
growth [7]: 102%

CC(=O)OC1/C=C\CC/C=C\C1 (stereo not drawn)
growth [8]: 110%
growth [2]: 103%
growth [3]: 101%
growth [4]: 106%
growth [5]: 107%
growth [6]: 129%
growth [7]: 103%
